A number with no mark means an inactive call. Inconclusive results are not listed. Calls of active or inactive are those of the source. Unless noted, calls come from the whole dose curve.

A short description of assay [1]: Validation screen for inhibitors of Lassa infection (AID 463096). Note: potency is the fitted concentration of half-maximal effect.
Assay [2] is described as follows: Inducers of the Endoplasmic Reticulum Stress Response (ERSR) in human glioma: Validation (AID 504836; active = well fitted curve in the direction sought with a large enough effect; an effect the other way counts as inactive or inconclusive). An outline of the steps:
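Stably transfected U87-MG glioma cells carrying a GRP78-based luciferase sensor; 16 h compound incubation. Luminescence end-point read 10 min after Bright-Glo addition at room temperature.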

The nature of assay [3]: qHTS for Inhibitors of the Functional Ribonucleoprotein Complex (vRNP) of Lassa (LASV) Arenavirus: LASV Primary Screen - GLuc reporter signal (AID 1347082; calls by dose curve; tested in HEK293 reporter line; note: series mostly up to about 57 µM; nearly all actives have a fitted effect of over 60% in size). On the technique in general: qHTS replaces the single test concentration by a dilution series.
Assay [4] in a line: qHTS for Inhibitors of the Functional Ribonucleoprotein Complex (vRNP) of Lassa (LASV) Arenavirus: Viability assay - alamar blue signal for LASV Primary Screen (AID 1347083; calls by dose curve; tested in HEK293 reporter line; note: series mostly up to about 57 µM; nearly all actives have a fitted effect of over 80% in size).
A short description of assay [5]: qHTS for Inhibitors of the Functional Ribonucleoprotein Complex (vRNP) of Lymphocytic Choriomeningitis Arenaviruses (LCMV): Viability assay - alamar blue signal for LCMV Primary Screen (AID 1347085; calls by dose curve; tested in HEK293 reporter line; note: series mostly up to about 57 µM; nearly all actives have a fitted effect of over 80% in size).
Assay [6] has as its target Nucleoprotein (Lymphocytic choriomeningitis virus (strain Armstrong)) (UniProt P09992). Put plainly: qHTS for Inhibitors of the Functional Ribonucleoprotein Complex (vRNP) of Lymphocytic Choriomeningitis Arenaviruses (LCMV): LCMV Primary Screen - GLuc reporter signal (AID 1347086). Note: series mostly up to about 57 µM; nearly all actives have a fitted effect of over 70% in size.
For assay [7], the target named is Alpha-galactosidase (Coffea arabica) (UniProt Q42656). Nature of the assay: Counterscreen for Glucocerebrosidase Inhibitors: qHTS Assay for Coffee Bean alpha-Galactosidase at pH 4.5 (AID 957; active = well fitted curve in the direction sought with a large enough effect; an effect the other way counts as inactive or inconclusive; note: series mostly up to about 77 µM). The method in brief: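 Green coffee bean enzyme (2 nM final) was incubated with compounds (0.7 nM to 77 uM) and 4-methylumbelliferyl alpha-D-galactopyranoside (80 uM final) in 50 mM citric acid, 0.005% Tween-20, pH 4.5, 20 min at room temperature; AC50 from Hill fits.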
For orientation: The purpose of a counterscreen is to sort out artefacts and off-target activity.

Assay [8] has the same target. Put plainly: Counterscreen for Glucocerebrosidase Inhibitors: qHTS Assay for Coffee Bean alpha-Galactosidase at pH 5.9 (AID 998; active = well fitted curve in the direction sought with a large enough effect; an effect the other way counts as inactive or inconclusive). The method in brief:
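Green coffee bean enzyme (2 nM) with 4-methylumbelliferyl alpha-D-galactopyranoside (80 uM) in 50 mM citric acid, 0.005% Tween-20, pH 5.9, 20 min at room temperature; compounds 0.7 nM–77 uM. Stopped at pH 10, fluorescence Ex365/Em440; Hill-fit AC50.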

Assay [9] deals with Cytochrome P450 3A4 (Homo sapiens) (UniProt P08684). Put plainly: qHTS Assay for Inhibitors and Substrates of Cytochrome P450 3A4 (AID 884; active = well fitted curve in the direction sought with a large enough effect; an effect the other way counts as inactive or inconclusive; note: series mostly up to about 57 µM; nearly all actives have a fitted effect of over 50% in size). An outline of the steps:
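20 nM human CYP3A4 with 25 uM Luciferin-PPXE (at KM) in 200 mM KPO4, preincubated 10 min with compound; NADPH regeneration started a 60 min RT reaction. Luciferin detected by luminescence, normalized to 57 uM ketoconazole as full inhibition.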

The target is the same in assay [10]. Put plainly: qHTS Assay for Activators of Cytochrome P450 3A4 (AID 885; active = well fitted curve in the direction sought with a large enough effect; an effect the other way counts as inactive or inconclusive; note: nearly all actives have a fitted effect of over 65% in size). The method in brief: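 20nM CYP3A4 + 25uM Luciferin-PPXE (=KM), 200mM KPO4; cpd 10 min RT; NADPH regen, 60 min RT; stop w/ detection buffer, 20 min; luminescence. Normalized to 57 uM ketoconazole.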

Alpha-galactosidase (Coffea arabica), sequence (Q42656 whole entry, looked up): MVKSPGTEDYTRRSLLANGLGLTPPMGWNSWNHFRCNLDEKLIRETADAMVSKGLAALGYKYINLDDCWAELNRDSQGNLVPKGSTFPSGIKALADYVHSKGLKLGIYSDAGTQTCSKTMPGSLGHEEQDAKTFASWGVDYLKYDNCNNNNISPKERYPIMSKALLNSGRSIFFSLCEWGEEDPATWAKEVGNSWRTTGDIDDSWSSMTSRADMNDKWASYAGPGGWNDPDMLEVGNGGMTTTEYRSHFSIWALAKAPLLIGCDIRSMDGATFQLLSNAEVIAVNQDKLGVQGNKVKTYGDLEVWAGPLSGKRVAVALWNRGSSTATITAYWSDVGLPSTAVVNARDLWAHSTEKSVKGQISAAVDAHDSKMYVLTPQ
Nucleoprotein (Lymphocytic choriomeningitis virus (strain Armstrong)), sequence (P09992 whole entry, looked up): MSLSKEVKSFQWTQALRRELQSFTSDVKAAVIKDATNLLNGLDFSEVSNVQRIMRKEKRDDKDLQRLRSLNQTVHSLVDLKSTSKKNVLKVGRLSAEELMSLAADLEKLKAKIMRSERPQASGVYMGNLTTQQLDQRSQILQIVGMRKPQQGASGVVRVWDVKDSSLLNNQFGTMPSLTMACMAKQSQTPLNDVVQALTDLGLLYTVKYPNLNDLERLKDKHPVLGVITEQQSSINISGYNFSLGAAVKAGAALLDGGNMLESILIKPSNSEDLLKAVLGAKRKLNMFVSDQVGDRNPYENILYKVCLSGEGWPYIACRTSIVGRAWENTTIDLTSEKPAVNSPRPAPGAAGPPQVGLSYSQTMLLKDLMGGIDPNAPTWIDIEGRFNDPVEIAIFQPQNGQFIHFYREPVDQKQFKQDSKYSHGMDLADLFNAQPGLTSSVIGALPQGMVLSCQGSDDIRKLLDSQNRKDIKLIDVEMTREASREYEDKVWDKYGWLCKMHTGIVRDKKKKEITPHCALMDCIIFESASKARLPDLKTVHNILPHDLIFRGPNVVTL
Cytochrome P450 3A4 (Homo sapiens), sequence (P08684 whole entry, looked up): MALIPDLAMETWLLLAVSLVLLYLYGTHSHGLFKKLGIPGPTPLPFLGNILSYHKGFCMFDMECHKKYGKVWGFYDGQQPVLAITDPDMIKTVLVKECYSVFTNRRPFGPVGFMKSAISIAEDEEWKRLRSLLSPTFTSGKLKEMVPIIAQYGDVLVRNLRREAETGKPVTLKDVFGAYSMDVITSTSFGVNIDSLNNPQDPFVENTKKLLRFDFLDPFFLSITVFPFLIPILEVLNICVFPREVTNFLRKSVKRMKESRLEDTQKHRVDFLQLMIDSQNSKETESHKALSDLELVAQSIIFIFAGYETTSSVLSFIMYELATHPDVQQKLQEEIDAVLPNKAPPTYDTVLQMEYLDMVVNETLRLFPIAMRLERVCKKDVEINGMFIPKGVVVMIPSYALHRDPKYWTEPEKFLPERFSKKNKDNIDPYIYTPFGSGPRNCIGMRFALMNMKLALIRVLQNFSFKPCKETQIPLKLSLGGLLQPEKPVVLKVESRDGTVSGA

Turning to `CCCCCCCCCCCCCCCCCCOC[C@H](COP(=O)([O-])OCC[N+](C)(C)C)OC`, the Potency result in assay [1], in assay [3], in [4], in [5] and in assay [6] was “inactive” throughout. Moreover, in [2], the outcome was inactive.
For the molecule `CCCCCC(O)CCCC(=O)O` (configuration not stated), the Potency entry in [1], in assay [3], in assay [4], in assay [5] and in [6] was “inactive” each time. In addition, the call in assay [2] was inactive.
As for `NCCC1CCCC(CCN)N1` (configuration not stated), the Potency result in assay [1], in [3], in assay [4], in [5] and in assay [6] was “inactive” each time. The molecule was classed as inactive in assay [2].
For `NC1CONC1=O` (configuration not stated), the Potency result in assay [1], in [3], in assay [4], in assay [5] and in assay [6] was “inactive” in each case. Besides, the outcome in assay [2] was inactive.
Turning to `CN1C2CCC1CC(OC(=O)C(O)c1ccccc1)C2` (configuration not stated), the Potency result in [1], in assay [3], in assay [4], in assay [5] and in assay [6] was “inactive” throughout. Further, in assay [2], the molecule was called inactive.
On to `CC1CCN(CC[C@H]2CCCN2S(=O)(=O)c2cccc(O)c2)CC1`, for which the Potency result in [1], in assay [3], in assay [4], in [5] and in assay [6] was “inactive” throughout. For the same molecule, the call in assay [2] was inactive.
Take `O=C(/C=C/c1ccc(O)cc1)c1ccc(O)cc1O`: the Potency entry in assay [1], in assay [3], in [4], in assay [5] and in [6] was “inactive” in each case. In [2], the molecule was classed as inactive.
Turning to `CC(C)(C)c1onc(OCP(=O)(O)O)c1CC(N)C(=O)O` (configuration not stated), the Potency result in assay [1], in assay [3], in [4], in assay [5] and in [6] was “inactive” in each case. Besides, the molecule was classed as inactive in assay [2].
For `OCC1NCC(O)C(O)C1O` (configuration not stated), the Potency result in [1], in [3], in [4], in assay [5] and in [6] was “inactive” each time. The molecule was classed as inactive in assay [2].
Regarding `Cc1ccccc1CNc1ncnc2c1ncn2C1OC(CO)C(O)C1O` (configuration not stated), the Potency result in assay [1], in assay [3], in assay [4], in [5] and in assay [6] was “inactive” in each case. For the same molecule, the molecule was classed as inactive in assay [2].
For `CN1C2CCC1CC(OC(c1ccccc1)c1ccccc1)C2` (configuration not stated), the Potency in [1] is 10 µM (active). Besides, the result in assay [2] was inactive. Further, the Potency entry in assay [3], in assay [4], in assay [5] and in [6] was “inactive” each time.
Take `CC1(C)CCC(NC(=O)[C@@H](N)CCC(=O)O)CC1`: the Potency result in assay [1], in [3], in [4], in assay [5] and in assay [6] was “inactive” in each case. Besides, in assay [2], the result was inactive.
Consider `Oc1cc2c(cc1O)C(c1ccccc1)CNCC2` (configuration not stated), for which the Potency result in assay [1], in [3], in assay [4], in [5] and in [6] was “inactive” throughout. The call in assay [2] was inactive.
`NC(C(=O)N[C@@H]1C(=O)N2C(C(=O)O)=C(Cl)CS[C@H]12)c1ccccc1` (some centres not stated): the Potency entry in [1], in assay [3], in assay [4], in [5] and in [6] was “inactive” in each case. The molecule was called inactive in assay [2].
As to `OC[C@H]1NC[C@@H](O)[C@@H]1O`, the Potency entry in assay [1], in [3], in [4], in assay [5] and in [6] was “inactive” in each case. Further, the molecule was classed as inactive in assay [2].
In the case of `CCCC[C@@]1(C2CCCC2)Cc2cc(OCC(=O)O)c(Cl)c(Cl)c2C1=O`, the Potency result in assay [1], in [3], in assay [4], in assay [5] and in assay [6] was “inactive” throughout. The result in [2] was inactive.
On to `Cc1ccc2c(c1)C(N1CCN(C)CC1)=Nc1cccnc1N2`, for which the result in [7], in assay [8] and in assay [2] was inactive. In addition, the Potency entry in assay [1], in assay [3], in assay [4], in assay [5] and in [6] was “inactive” in each case.
For the molecule `CN1CCN(c2nc3cc(C(F)(F)F)ccc3n3cccc23)CC1`, the call in assay [7], in assay [8] and in assay [2] was inactive. Moreover, the Potency result in assay [1], in assay [3], in [4], in assay [5] and in [6] was “inactive” in each case.
With `CC1C(=O)N(C)C(=O)c2nc[nH]c21` (configuration not stated), the Potency entry in assay [1], in assay [3], in assay [4], in assay [5] and in assay [6] was “inactive” in each case. Further, the call in [2] was inactive.
With `OC[C@H]1O[C@@H](n2cnc3cncnc32)[C@H](O)[C@@H]1O`, the Potency result in assay [9], in assay [1], in assay [3], in [4], in assay [5] and in [6] was “inactive” in each case. Besides, the molecule was classed as inactive in assay [2].
For the molecule `O=[N+]([O-])c1cccc2cn[nH]c12`, the result in assay [7], in assay [8] and in assay [2] was inactive. Further, the Potency entry in assay [1], in [3], in assay [4], in [5] and in assay [6] was “inactive” throughout.
On to `O=C(O)/C=C/C(O)c1ccc(Cl)cc1` (configuration not stated), for which the Potency result in assay [1], in assay [3], in assay [4], in assay [5] and in [6] was “inactive” each time. Also, in assay [2], the molecule was called inactive.
For the molecule `O=C(O)C1CCCNC1` (configuration not stated), the Potency result in [1], in [3], in assay [4], in assay [5] and in [6] was “inactive” each time. The molecule was called inactive in assay [2].
For `O=C(O)C1CN(CCCP(=O)(O)O)CCN1` (configuration not stated), the Potency result in assay [1], in assay [3], in [4], in assay [5] and in [6] was “inactive” in each case. Also, the outcome in assay [2] was inactive.
In the case of `O=C(O)/C=C/c1cnc[nH]1`, the Potency result in [1], in assay [3], in assay [4], in [5] and in assay [6] was “inactive” each time. Moreover, in [2], the molecule was called inactive.
In the case of `O=c1[nH]c2cc([N+](=O)[O-])c([N+](=O)[O-])cc2[nH]c1=O`, the call in [7], in assay [8] and in [2] was inactive. In addition, the Potency entry in [1], in assay [3], in assay [4], in assay [5] and in [6] was “inactive” throughout.
Turning to `CCOC(=O)C12CC1/C(=N/O)c1ccccc1O2` (configuration not stated), the Potency result in [1], in assay [3], in assay [4], in assay [5] and in assay [6] was “inactive” in each case. The call in [2] was inactive.
In the case of `CCCn1c(=O)c2[nH]c(-c3ccc(S(=O)(=O)O)cc3)nc2n(CCC)c1=O`, the molecule was classed as inactive in assay [7], in assay [8] and in assay [2]. Moreover, the Potency result in [1], in assay [3], in [4], in assay [5] and in assay [6] was “inactive” throughout.
`C=CCN1CCc2c(cc(O)c(O)c2Br)[C@@H](c2ccccc2)C1`: the Potency entry in assay [1], in assay [3], in [4], in [5] and in assay [6] was “inactive” in each case. Moreover, the molecule was called inactive in assay [2].
Turning to `CC1(C)CCC2=C(O1)c1ccccc1C(=O)C2=O`, the Potency entry in [10], in assay [3], in assay [4], in assay [5] and in assay [6] was “inactive” throughout. The call in assay [7], in [8] and in [2] was inactive. The Potency in assay [1] is 11.2 µM (active).
With `O=C(O)/C(=C/c1c(C(=O)O)[nH]c2cc(Cl)cc(Cl)c12)c1ccccc1`, the outcome in assay [7], in [8] and in assay [2] was inactive. Moreover, the Potency result in assay [1], in [3], in [4], in [5] and in assay [6] was “inactive” throughout.

These data come from PubChem BioAssay (NCATS).
